Data: ChEMBL document CHEMBL3988442, “University of Dundee, Small-Polar-MMV Screening Library” (2021)
For some of these results: Potency and affinity values are given separately.

Assays:
Set-up in all cases: scale not given: direction of the effect not stated beside the values
[1] = molecular target: Protein translocase subunit SecA (Escherichia coli (strain K12)) (UniProt P10408); assay: Assay to Identify E. coli SecA ATPase Inhibitors; format: functional; conditions: 30 µM
[2] = molecular target: T1, Ubiquitin-activating enzyme e1, putative (Leishmania donovani (strain BPK282A1)) (UniProt E9BSI1); assay: Leishmania donovani Ubiquitin Activating Enzyme (LdE1); format: functional; conditions: 30 µM
T1 sequence (whole entry): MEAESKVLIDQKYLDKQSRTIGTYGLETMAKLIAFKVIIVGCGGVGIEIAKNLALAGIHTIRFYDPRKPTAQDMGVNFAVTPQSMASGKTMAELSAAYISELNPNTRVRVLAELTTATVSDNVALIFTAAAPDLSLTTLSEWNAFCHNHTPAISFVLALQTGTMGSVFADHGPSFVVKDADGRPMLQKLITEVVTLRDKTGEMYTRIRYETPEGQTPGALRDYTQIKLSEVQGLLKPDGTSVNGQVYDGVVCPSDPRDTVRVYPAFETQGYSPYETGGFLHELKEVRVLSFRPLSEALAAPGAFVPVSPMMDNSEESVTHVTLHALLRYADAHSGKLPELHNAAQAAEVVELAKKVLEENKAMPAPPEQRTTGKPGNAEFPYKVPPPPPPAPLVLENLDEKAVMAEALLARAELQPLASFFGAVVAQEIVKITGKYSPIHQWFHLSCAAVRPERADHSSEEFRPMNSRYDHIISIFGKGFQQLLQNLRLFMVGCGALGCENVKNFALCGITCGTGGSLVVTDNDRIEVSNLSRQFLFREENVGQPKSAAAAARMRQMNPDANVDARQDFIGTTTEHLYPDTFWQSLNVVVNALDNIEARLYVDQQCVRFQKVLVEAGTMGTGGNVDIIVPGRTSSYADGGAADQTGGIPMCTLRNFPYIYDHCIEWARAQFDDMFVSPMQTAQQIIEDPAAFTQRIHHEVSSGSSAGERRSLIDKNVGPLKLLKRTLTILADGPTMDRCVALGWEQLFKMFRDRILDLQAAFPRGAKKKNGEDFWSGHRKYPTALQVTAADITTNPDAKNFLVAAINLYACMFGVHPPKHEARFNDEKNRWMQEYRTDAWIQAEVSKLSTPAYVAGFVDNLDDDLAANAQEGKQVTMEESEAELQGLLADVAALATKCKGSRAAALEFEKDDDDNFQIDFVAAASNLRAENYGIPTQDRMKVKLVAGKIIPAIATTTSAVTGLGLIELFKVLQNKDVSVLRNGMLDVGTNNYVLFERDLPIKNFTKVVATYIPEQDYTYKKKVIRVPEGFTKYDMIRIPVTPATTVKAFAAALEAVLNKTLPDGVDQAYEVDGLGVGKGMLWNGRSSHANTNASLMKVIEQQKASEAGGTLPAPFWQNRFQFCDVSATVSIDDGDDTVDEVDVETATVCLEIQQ

[3] = molecular target: AMP-activated protein kinase, AMPK (Homo sapiens) (UniProt P54646+O43741+P54619+Q9UGJ0+Q9Y478+Q13131+Q9UGI9); assay: AMP-dependent Kinase enzyme assay. An in vitro enzyme assay that detects ADP turnover that is directly proportional to AMPK activity. This uses naive AMPK that is activated during the assay with MK-8722; format: functional; conditions: 30 µM
[4] = molecular target: Sialic acid-binding Ig-like lectin 9 (Homo sapiens) (UniProt Q9Y336); assay: Hs-Siglec9 ALPHAscreen SOP 20170721; conditions: 10 µM
Chain of Sialic acid-binding Ig-like lectin 9 (Homo sapiens) (Q9Y336 whole entry): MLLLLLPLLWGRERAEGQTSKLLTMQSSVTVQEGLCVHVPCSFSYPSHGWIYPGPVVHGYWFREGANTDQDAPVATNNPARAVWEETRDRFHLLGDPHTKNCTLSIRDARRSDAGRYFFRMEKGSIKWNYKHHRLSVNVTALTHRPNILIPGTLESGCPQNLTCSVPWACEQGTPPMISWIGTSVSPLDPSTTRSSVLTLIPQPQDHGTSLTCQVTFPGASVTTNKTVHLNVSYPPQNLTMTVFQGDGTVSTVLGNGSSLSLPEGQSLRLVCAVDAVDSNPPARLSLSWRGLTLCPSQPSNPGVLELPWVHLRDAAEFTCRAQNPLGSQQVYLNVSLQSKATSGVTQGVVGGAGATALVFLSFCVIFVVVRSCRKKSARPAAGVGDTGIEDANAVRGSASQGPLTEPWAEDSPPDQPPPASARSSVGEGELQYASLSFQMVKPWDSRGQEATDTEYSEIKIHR

[5] = system: Trypanosoma cruzi; assay: Trypanosoma cruzi phosphomannomutase and mannose-1-phosphate guanylyltransferase assay; format: functional; conditions: 10 µM
[6] = molecular target: T2, Arginase-2, mitochondrial (Homo sapiens) (UniProt P78540); assay: in vitro enzyme assay to detect the production of urea directly proportional to the activity of Arginase II; format: functional; conditions: 33.3 µM; further: in the data most compounds retested in dose-response had high values
T2 sequence (whole entry): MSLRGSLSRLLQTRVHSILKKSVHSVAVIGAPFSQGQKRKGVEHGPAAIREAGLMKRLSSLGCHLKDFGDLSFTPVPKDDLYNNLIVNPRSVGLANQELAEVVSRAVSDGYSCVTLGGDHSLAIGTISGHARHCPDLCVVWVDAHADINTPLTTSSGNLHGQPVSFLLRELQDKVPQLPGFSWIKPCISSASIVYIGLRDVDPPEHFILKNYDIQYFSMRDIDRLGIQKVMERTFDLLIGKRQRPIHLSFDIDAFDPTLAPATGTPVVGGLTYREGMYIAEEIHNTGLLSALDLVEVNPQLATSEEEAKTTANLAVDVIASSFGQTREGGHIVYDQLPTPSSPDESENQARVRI

[7] = molecular target: T3, Proteasome subunit beta (Trypanosoma cruzi) (UniProt O96673); assay: Trypanosoma cruzi proteasome chymotrypsin-like activity (TcProtChymo) assay.; further: in the data most compounds retested in dose-response had high values; format: functional; conditions: 9.37 µM
T3 sequence (whole entry): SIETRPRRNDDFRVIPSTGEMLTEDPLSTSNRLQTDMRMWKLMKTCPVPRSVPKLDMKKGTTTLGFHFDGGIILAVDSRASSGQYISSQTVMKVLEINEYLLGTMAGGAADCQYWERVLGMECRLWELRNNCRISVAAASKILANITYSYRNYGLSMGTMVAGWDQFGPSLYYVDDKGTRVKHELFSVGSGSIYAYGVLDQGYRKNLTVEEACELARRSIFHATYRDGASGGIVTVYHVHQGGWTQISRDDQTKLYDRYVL

[8] = organism: Homo sapiens; assay: To identify inhibition of the IFN signalling (Jak-Stat) pathway via expression of an eGFP reporter gene under the control of an IFN-stimulated response element (ISRE) containing MxA promoter.; format: functional; conditions: 30 µM
[9] = molecular target: T4, Tyrosyl-tRNA synthetase, putative (Trypanosoma cruzi (strain CL Brener)) (UniProt Q4DSP6); assay: Trypanosoma cruzi tyrosyl tRNA synthetase (TcYRS) _High Tyrosine SOP; format: functional; conditions: 30 µM; further: in the data most compounds retested in dose-response had high values
T4 sequence (whole entry): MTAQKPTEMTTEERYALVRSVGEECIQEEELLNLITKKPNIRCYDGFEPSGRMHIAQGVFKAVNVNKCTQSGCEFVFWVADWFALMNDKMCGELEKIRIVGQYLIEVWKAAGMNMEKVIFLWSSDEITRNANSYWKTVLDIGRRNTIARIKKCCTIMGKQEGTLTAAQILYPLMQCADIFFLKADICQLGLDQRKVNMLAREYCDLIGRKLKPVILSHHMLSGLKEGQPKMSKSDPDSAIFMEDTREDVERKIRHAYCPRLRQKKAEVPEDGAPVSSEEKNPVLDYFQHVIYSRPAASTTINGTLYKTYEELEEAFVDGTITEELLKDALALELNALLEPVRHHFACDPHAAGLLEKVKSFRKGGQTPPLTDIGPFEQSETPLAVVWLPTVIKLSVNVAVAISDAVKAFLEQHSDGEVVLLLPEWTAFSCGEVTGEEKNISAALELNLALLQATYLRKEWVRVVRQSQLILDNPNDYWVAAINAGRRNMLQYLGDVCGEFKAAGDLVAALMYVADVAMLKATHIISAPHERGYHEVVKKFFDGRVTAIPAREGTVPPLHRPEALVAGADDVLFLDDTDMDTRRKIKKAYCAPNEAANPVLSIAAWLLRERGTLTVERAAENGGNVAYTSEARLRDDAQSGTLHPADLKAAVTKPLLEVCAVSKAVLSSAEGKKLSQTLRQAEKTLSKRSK

[10] = molecular target: T4, Tyrosyl-tRNA synthetase, putative (Trypanosoma cruzi (strain CL Brener)); assay: Trypanosoma cruzi tyrosyl tRNA synthetase (TcYRS) SOP; format: functional; conditions: 30 µM
[11] = molecular target: Chromo domain-containing protein 1 (Saccharomyces cerevisiae (strain ATCC 204508 / S288c) (Baker's yeast)) (UniProt P32657); assay: ScCHD-1 Enzyme Inhibition Assay; format: functional; conditions: 30 µM; further: in the data most compounds retested in dose-response had high values
Chain of Chromo domain-containing protein 1 (Saccharomyces cerevisiae (strain ATCC 204508 / S288c) (Baker's yeast)) (P32657 whole entry, the tested form may be a part): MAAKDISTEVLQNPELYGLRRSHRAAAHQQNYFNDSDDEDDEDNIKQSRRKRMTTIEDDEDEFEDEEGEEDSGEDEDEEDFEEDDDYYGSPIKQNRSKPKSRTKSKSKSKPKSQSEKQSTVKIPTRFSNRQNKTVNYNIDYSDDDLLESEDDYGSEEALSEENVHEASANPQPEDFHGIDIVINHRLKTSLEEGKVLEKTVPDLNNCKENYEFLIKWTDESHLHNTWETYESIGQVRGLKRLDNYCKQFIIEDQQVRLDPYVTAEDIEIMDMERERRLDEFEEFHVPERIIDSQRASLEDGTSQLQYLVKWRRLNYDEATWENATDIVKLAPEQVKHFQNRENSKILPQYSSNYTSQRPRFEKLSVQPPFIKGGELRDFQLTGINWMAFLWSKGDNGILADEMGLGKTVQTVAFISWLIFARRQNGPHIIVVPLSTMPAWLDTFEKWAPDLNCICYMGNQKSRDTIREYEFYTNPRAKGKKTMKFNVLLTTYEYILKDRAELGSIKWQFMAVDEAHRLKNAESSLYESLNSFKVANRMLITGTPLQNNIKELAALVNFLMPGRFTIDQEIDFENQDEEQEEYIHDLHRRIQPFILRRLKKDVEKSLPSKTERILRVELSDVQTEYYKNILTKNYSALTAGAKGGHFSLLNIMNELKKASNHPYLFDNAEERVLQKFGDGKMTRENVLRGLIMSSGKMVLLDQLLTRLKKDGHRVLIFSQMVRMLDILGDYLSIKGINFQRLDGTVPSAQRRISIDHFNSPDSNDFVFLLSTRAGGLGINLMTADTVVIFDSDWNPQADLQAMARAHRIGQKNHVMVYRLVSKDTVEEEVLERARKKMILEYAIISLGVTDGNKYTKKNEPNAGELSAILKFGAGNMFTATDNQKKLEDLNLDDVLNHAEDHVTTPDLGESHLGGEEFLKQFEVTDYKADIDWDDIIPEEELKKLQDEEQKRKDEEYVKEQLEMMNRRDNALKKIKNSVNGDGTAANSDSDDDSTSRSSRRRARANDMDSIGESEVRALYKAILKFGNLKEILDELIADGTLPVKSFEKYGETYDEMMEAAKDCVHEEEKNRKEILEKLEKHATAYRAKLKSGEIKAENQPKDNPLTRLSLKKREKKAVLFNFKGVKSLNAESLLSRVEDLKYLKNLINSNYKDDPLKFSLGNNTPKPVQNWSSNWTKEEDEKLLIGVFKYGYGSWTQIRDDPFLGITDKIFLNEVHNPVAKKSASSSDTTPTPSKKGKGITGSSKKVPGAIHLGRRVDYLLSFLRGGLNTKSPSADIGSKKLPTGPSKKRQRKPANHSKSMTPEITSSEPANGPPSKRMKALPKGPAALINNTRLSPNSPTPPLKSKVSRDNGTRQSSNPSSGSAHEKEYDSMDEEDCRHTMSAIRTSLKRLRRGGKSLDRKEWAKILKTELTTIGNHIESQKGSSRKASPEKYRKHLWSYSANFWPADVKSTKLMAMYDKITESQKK

Chain of Protein translocase subunit SecA (Escherichia coli (strain K12)) (P10408 whole entry): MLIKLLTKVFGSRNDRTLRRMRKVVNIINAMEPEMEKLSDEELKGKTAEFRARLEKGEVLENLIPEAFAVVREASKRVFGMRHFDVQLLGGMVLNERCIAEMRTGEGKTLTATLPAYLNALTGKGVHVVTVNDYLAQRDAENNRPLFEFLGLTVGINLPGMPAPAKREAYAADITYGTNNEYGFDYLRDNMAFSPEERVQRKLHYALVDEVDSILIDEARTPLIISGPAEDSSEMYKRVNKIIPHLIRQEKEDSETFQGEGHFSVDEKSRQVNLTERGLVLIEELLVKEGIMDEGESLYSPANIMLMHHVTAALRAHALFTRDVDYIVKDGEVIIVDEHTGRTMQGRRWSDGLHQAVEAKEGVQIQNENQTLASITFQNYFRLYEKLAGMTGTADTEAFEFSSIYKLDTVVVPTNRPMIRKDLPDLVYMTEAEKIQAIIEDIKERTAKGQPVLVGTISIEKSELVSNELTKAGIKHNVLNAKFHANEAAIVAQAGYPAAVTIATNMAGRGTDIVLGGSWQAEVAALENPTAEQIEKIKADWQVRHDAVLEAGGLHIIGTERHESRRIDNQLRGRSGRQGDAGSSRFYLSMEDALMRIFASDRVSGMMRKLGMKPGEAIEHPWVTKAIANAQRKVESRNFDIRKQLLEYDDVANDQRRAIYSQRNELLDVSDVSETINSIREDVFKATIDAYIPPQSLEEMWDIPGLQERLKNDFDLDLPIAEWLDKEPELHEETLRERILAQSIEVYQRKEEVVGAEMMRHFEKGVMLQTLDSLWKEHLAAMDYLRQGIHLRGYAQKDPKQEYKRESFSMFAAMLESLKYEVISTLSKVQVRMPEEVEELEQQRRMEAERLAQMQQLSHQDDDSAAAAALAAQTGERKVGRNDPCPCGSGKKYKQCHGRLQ

Row | Structure (SMILES) | Percent Effect [1] [%] | Percent Effect [2] [%] | Percent Effect [3] [%] | Percent Effect [4] [%] | Percent Effect [5] [%] | Percent Effect [6] [%] | Percent Effect [7] [%] | Percent Effect [8] [%] | Percent Effect [9] [%] | Percent Effect [10] [%] | Percent Effect [11] [%]
1 | Nc1cc(N2CCCC2c2cnccn2)ncn1 (stereo unspecified) | -0.532 | 9.46 | -1.66 | -2.65 | 2.96 | -5.34 | 14.8 | 2.07 | 8.6 | 14.3 | -13.1
2 | Cc1nc(CN2CCCN(C(=O)C3(C#N)CCCCC3)CC2)cs1 | -5.19 | 5.06 | -4.31 | 9.63 | -1.79 | 0 | 7.12 | 13.8 | 6.4 | 13.9 | -3.28
3 | COc1ccc(C)cc1CNCc1ccc(-n2nc(C)cc2C)nc1 | 0.678 | 10.5 | 3.46 | 0.511 | -2.82 | 1.15 | 12.2 | 22.1 | 3.43 | 17.1 | -9.32
4 | Cn1cc(CN2CCCC3(CCN(c4nncs4)C3)C2)cn1 (stereo unspecified) | -9.67 | 2.7 | 2.26 | -4.09 | -2.83 | -1.24 | 1.97 | -4.18 | 1.07 | 6.17 | -0.679
5 | CN1CCOC(CNCc2cccc(OCC(F)(F)F)c2)C1 (stereo unspecified) | -3.56 | 5.06 | -19.3 | 12.1 | -1.79 | 0.38 | -6.31 | 0.0497 | 4.43 | 1.27 | -2.57
6 | COc1c(C2CCCN2CC(=O)Nc2nc(C)cs2)c(C)nn1C (stereo unspecified) | -0.196 | -5.41 | -8.37 | 10.3 | 4.74 | 1.29 | 5.03 | 5.63 | 4.95 | 6.1 | 0.0954
7 | O=C(Cn1c(=O)n(Cc2ccco2)c2ncccc21)NC1CCCCC1 | -8.09 | 14.9 | -4.42 | 11.5 | 8.5 | -4.41 | 18.6 | 3.85 | 6.45 | 14.3 | 53
8 | CN(C)CCNC(=O)CNC(=O)N1CCc2c([nH]c3ccc(Cl)cc23)C1 | -4.87 | -1.33 | 9.82 | 0.772 | -2.55 | -9.33 | 0.185 | -14.7 | -1.06 | -7.69 | -0.829
9 | COc1cnc(N2CCC(Oc3ccccc3OC)(C(=O)O)CC2)nc1 | -5.13 | 11 | 0.422 | 4.04 | 0.595 | -2 | 8.99 | -4.79 | 5.21 | 8.64 | -4.67
10 | CCS(=O)(=O)N1CCC(c2nc3ccc(-c4ccccc4)cn3n2)CC1 | -0.159 | -2.74 | -1.18 | 0.509 | 5.75 | 0.399 | 10 | -3.81 | -24 | 8.64 | 2.57
11 | CN(Cc1ncc(-c2ccccc2)o1)CC1CCCN1c1cccnn1 (stereo unspecified) | -0.973 | -26 | 3.71 | 2.54 | 7.74 | -1.9 | 1.54 | -9.54 | 2.86 | 9.41 | -9.3
